Reference: the supplement of paper PMC6555819

How the values were obtained:
Experiment in all cases: PBM binding z-score (relative to random genomic background probes); higher = stronger binding; sequences stand for … in GC…GCGATTGACAGCGTAGAATGAAGG
[1] = system: RARb homodimer (NR concentration 270 nM)
Method in brief: (§1)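 Custom Agilent 4×180K protein-binding microarrays carried double-stranded probes. Their 34-nt variable regions held direct-repeat seeds, single-nucleotide variants, half-site ablations and random human genomic background sequences. Arrays were incubated 1 h with ligand-free nuclear receptor dimers in PBS pH 7.4, 2% milk, 0.02% Triton X-100, 1 mM DTT, 0.2 mg/mL BSA and 0.4 mg/ml salmon testes DNA. Antibodies against each partner (one per run) detected binding, and scanned fluorescence was regression-normalized. Binding z-scores use random background probes as reference.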

[2] = system: RARg:RXRa (NR concentration 270 nM, RXRa partner concentration 90 nM)
Method in brief: as §1

[3] = system: RARg homodimer (NR concentration 270 nM)
Method in brief: as §1

[4] = system: RXRa DBDmut IVT, anti-RXR (DBD mutation: RXRa K156A/R161A, NR concentration 90 nM)
Method in brief: as §1

[5] = system: RXRa homodimer (NR concentration 180 nM)
Method in brief: as §1

[6] = system: THRa homodimer (NR concentration 90 nM)
Method in brief: as §1

[7] = system: VDR:RXRa (NR concentration 270 nM, RXRa partner concentration 90 nM)
Method in brief: as §1

[8] = system: VDR homodimer (NR concentration 270 nM)
Method in brief: as §1

Sequence | PBM binding z-score [1] | PBM binding z-score [2] | PBM binding z-score [3] | PBM binding z-score [4] | PBM binding z-score [5] | PBM binding z-score [6] | PBM binding z-score [7] | PBM binding z-score [8]
CGCGAAAGGTCGGTTGAGGTGAGTATACGGATAA | 2.23 | 2.88 | 2.61 | 0.708 | 2.44 | 1.65 | 2.25 | 0.652
CAAACTAGGTCACGCAAGGTCAAAGTCGAATGAC | 5.54 | 6.98 | 7.6 | 3.02 | 6.98 | 4.21 | – | 4.65
AATACAGGGTCATCGGAGGCCAGAGTACGCACAG | 4.26 | 5.91 | 5.05 | 3.51 | 6.76 | 1.96 | – | 3.88
CGTCAAAGTTCAATTAAGGTAACGTAAAGCACGC | 3.89 | 5.26 | 5.98 | 4.4 | 3.67 | 2.51 | – | 3.71
CCTTACGGGTCACTCGAGGTTATAGCATCGGAGT | 3.27 | 4.49 | 3.78 | 1.69 | 4.75 | 0.632 | – | 2.08
TCTGCTAGGTCAACGAAGGTCAGCTAATCTGCTA | 5.28 | 5.51 | 6.42 | 1.14 | 4.18 | 1.69 | – | 1.38
CCTAGCAGGTCAATCTGGGTCACTCAAGGCTTGA | 4.09 | 4.92 | 5.25 | 2.2 | 4.25 | 1.44 | – | 1.66
TAGCCTAGCTCAGATCGGGCCAGTATACGCTATA | -1.12 | -0.862 | -0.645 | -1.11 | -0.698 | -0.99 | – | -0.652
TTACCGAGGTGAGCTGAGGTCGTTGATCCAACTC | 1.58 | 1.48 | 1.04 | 0.0413 | 1.7 | 1.88 | – | 1.73
CTCGAAAGGTCGATTGAGGTGAGTATACGGATAA | 2.68 | 3.71 | 3.34 | 1.66 | 3.46 | 0.93 | – | 0.553
CTCGAAAGGTCGTTTGAGGTGAGTATACGGATAA | 3.19 | 4.34 | 3.76 | 2.94 | 4.56 | 1.76 | – | 2.79
ATATGCAGGTTAGCTGGGGTCATTCAGACTAGGC | 3.72 | 4.14 | 3.11 | 1.89 | 5.56 | 2.98 | – | 4.17
CAAACTAGGTCATGAGGTCAAAGTCCGCTTCCCG | 5.22 | 7.26 | 6.81 | 3.45 | 7.98 | 4.88 | – | 5.84
CAAACTAGGTCACGTAAGGTCAAAGTCGAATGAC | 5.56 | 7.3 | 7.46 | 2.68 | 6.84 | 5.19 | 7.01 | 4.03
AATACAGGGTCATCCTAGGCCAGAGTACGCACAG | 3.81 | 5.57 | 4.83 | 3.9 | 6.16 | 1.97 | – | 3.52
GCATATAGGTAATACAAGATGAAAGTCCGATTGT | -0.399 | 0.381 | 0.572 | 0.287 | 0.469 | -0.636 | – | -0.117

Sequence | PBM binding z-score [1] | PBM binding z-score [2] | PBM binding z-score [3] | PBM binding z-score [4] | PBM binding z-score [5] | PBM binding z-score [6] | PBM binding z-score [7] | PBM binding z-score [8]
TAGCCGAGGTCAGATCGGGCCAGTATACGCTATA | 3.62 | 5.06 | 5.59 | 2.66 | 4.74 | 1.32 | – | 2.08
GCATATAGGTCATACAAGGTGAAAGTCCGATTGT | 3.94 | 5.1 | 4.65 | 1.98 | 4.8 | 1.62 | – | 1.23
GCATATAGGTTATACAAGGTGAAAGTCCGATTGT | 1.57 | 1.7 | 1.41 | 0.657 | 1.79 | 1.27 | 1.57 | 0.435
CGTCCAAGGTCAAAGGTCAGTGGAGAGATGACGG | 5.56 | 8.71 | 8.02 | 4.1 | 10.1 | 2.93 | – | 4.05
CGAACTAGATCAGAACAGGACAGTGAAGGATGAT | 0.0748 | -0.355 | 0.431 | 0.063 | 0.00592 | -0.243 | – | -0.111
ACTAGTTGGTCAACTGAGGTCACACACAATTCGG | 4.82 | 4.49 | 4.46 | 1.89 | 4.58 | 4.84 | – | 3.22
TATACATGGTCAAAGGCCAGAGTACGAATGTCGA | 1.31 | 1.59 | 1.67 | -0.652 | 1.39 | -0.46 | – | 0.302
GCTAGTTGGTCAGTAAAAGGTAACACACCGGTCG | 1.31 | 0.845 | 0.741 | 0.148 | 0.462 | 0.175 | – | 0.0919
CGTCCAAGGTCATAGGAGGTCAGAGAAGACAGAT | 5.31 | 6.78 | 7.13 | 4.15 | 6.71 | 3.44 | – | 4.23
TAGCCTAGGTCAGATCGGGTCAGTATACGCTATA | 3.56 | 3.77 | 4.62 | -0.194 | 2.58 | 1.29 | 3.75 | 0.51
TTACCAAGGTGAGCTGAGGTCATTGATCCAACTC | 3.91 | 3.65 | 3.31 | 0.946 | 4.03 | 4.43 | – | 4.32
CTCGAAAGGTCGTGCTCAGGTCAGTATACCAAAC | 4.16 | 7.03 | 4.92 | 2.37 | 5.35 | 2.7 | – | 2.45
CAAACTAGGTCACTGAGGTCAAAGTCCGTGCGTA | 5.53 | 6.59 | 7.09 | 3.56 | 6.35 | 5.12 | – | 7.63
CCTAGCAGGCCAATCTGGATCACTCAAGGCTTGA | -0.439 | -0.153 | -0.148 | 0.159 | -0.35 | -0.7 | – | -0.867
CCTAGTTGGTCAACGTCACACACGCTATAGGTAC | 1.13 | 0.774 | 1.18 | 0.857 | 0.526 | 0.632 | – | 0.435
